Data on 12 compounds can be found in PubChem BioAssay (NCATS).

Results filed as inconclusive are left out. Calls of active or inactive are those of the source. Calls come from the whole dose curve; as a rule, active = well fitted inhibition curve with a large enough effect; inconclusive = small, poorly fitted or top-dose-only effect; inactive = flat fitted curve, though single readings scatter.

What all share (assay): qHTS profiling for inhibitors of Plasmodium falciparum proliferation (AID 504749); note: nearly all actives have a fitted effect of over 60% in size
Details in all cases: P. falciparum in erythrocytes, SYBR Green DNA, 72 h; series mostly up to 28.7 µM

The test system of assay [1] is ATS189. In a few lines: (§1)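 Parasite proliferation within erythrocytes, 72 h exposure. Endpoint: SYBR Green I fluorescence after overnight lysis at room temperature. Controls: 0.29 uM artemisinin, DMSO.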
Assay [2] deals with ATS95. In a few lines: as §1
Assay [3] concerns C2A. In a few lines:
as §1

For assay [4], the system named is CP185. In a few lines:
as §1

Assay [5] has as its system CP191. The method in brief: as §1
Assay [6] relates to CP192. The method in brief: as §1
Assay [7] concerns CP194. The method in brief:
as §1

Assay [8] relates to CP201. In a few lines: as §1
Assay [9] deals with CP203. The method in brief:
as §1

Assay [10] deals with CP211. In a few lines: as §1
Assay [11] deals with CP215. The method in brief: as §1
Assay [12] deals with CP217. The method in brief: as §1
For assay [13], the system named is CP237. In a few lines:
as §1

Assay [14] has as its system CP238. In a few lines:
as §1

Assay [15] deals with CP247. In a few lines: as §1
Assay [16] deals with CP250. In a few lines:
as §1

Assay [17] concerns CP252. The method in brief:
as §1

Assay [18] has as its system CP256. The method in brief: as §1
In assay [19] the test system is CP260. In a few lines: as §1
Assay [20] relates to CP262. The method in brief: as §1
Potency is the fitted concentration of half-maximal effect.

`CCCCNc1ccc(C(=O)OCCOCCOCCOCCOCCOCCOCCOCCOCCOC)cc1`: the Potency entry in assay [1], in assay [2], in assay [3], in [4], in assay [5] and in assay [6] was “inactive” each time. In addition, the Potency entry in assay [7], in [8], in assay [9], in assay [10], in assay [11] and in [12] was “inactive” in each case. The Potency result in assay [13], in assay [14], in [15], in [16], in assay [17] and in assay [18] was “inactive” throughout. Besides, the Potency result in assay [19] and in [20] was “inactive” throughout.

For `C/C=C/C=N/NC(=O)c1ccncc1`, the Potency entry in assay [1], in assay [2], in [3], in assay [4], in assay [5] and in [6] was “inactive” each time. The Potency result in assay [7], in assay [8], in [9], in [10], in assay [11] and in assay [12] was “inactive” throughout. Also, the Potency result in [13], in assay [14], in assay [15], in [16], in assay [17] and in assay [18] was “inactive” throughout. The Potency entry in assay [19] and in assay [20] was “inactive” throughout.

As for `CC(C)Cn1cnc2c1c(=O)n(C)c(=O)n2C`, the Potency entry in [1], in assay [2], in [3], in assay [4], in assay [5] and in assay [6] was “inactive” each time. In addition, the Potency entry in assay [7], in [8], in assay [9], in assay [10], in assay [11] and in assay [12] was “inactive” in each case. For the same compound, the Potency entry in assay [13], in assay [14], in assay [15], in assay [16], in assay [17] and in assay [18] was “inactive” in each case. Moreover, the Potency result in [19] and in assay [20] was “inactive” throughout.

Take `COc1cc(C(=O)NCc2ccc(OCCN(C)C)cc2)cc(OC)c1OC`: the Potency result in assay [1], in [2], in assay [3], in assay [4], in [5] and in [6] was “inactive” throughout. The Potency entry in assay [7], in assay [8], in [9], in assay [10], in [11] and in assay [12] was “inactive” each time. Besides, the Potency result in [13], in assay [14], in [15], in assay [16], in [17] and in assay [18] was “inactive” in each case. In addition, the Potency result in [19] and in assay [20] was “inactive” in each case.

`CC(=O)Nc1ccc(OC(=O)c2ccccc2OC(C)=O)cc1`: the Potency result in assay [1], in assay [2], in assay [3], in [4], in assay [5] and in [6] was “inactive” throughout. For the same compound, the Potency result in assay [7], in assay [8], in assay [9], in assay [10], in assay [11] and in [12] was “inactive” throughout. The Potency result in [13], in assay [14], in assay [15], in assay [16], in assay [17] and in assay [18] was “inactive” throughout. Besides, the Potency result in [19] and in assay [20] was “inactive” in each case.

`CC(=O)Nc1ccc(S(=O)(=O)Nc2ccc([N+](=O)[O-])cc2)cc1`: the Potency entry in assay [1], in [2], in [3], in assay [4], in assay [5] and in [6] was “inactive” each time. The Potency result in assay [7], in assay [8], in [9], in assay [10], in assay [11] and in [12] was “inactive” each time. In addition, the Potency entry in [13], in [14], in assay [15], in assay [16], in assay [17] and in assay [18] was “inactive” throughout. The Potency result in assay [19] and in assay [20] was “inactive” in each case.

As for `CCOc1ccccc1C(N)=O`, the Potency result in assay [1], in assay [2], in assay [3], in assay [4], in assay [5] and in [6] was “inactive” throughout. Moreover, the Potency result in assay [7], in assay [8], in [9], in assay [10], in [11] and in assay [12] was “inactive” in each case. In addition, the Potency result in assay [13], in [14], in assay [15], in [16], in assay [17] and in assay [18] was “inactive” each time. For the same compound, the Potency result in assay [19] and in assay [20] was “inactive” each time.

Turning to `CC(=O)Nc1ccc(OCC(O)CNC(C)C)cc1` (stereo not drawn), the Potency entry in assay [1], in [2], in [3], in [4], in assay [5] and in assay [6] was “inactive” throughout. The Potency entry in assay [7], in [8], in assay [9], in [10], in [11] and in [12] was “inactive” in each case. The Potency result in assay [13], in [14], in assay [15], in assay [16], in [17] and in assay [18] was “inactive” each time. The Potency result in assay [19] and in assay [20] was “inactive” throughout.

As to `CCCCCCCCOc1ccc(C(=O)c2ccccc2)c(O)c1`, the Potency entry in [1], in assay [2], in [3], in [4], in [5] and in [6] was “inactive” each time. The Potency result in assay [7], in assay [8], in [9], in assay [10], in assay [11] and in assay [12] was “inactive” in each case. The Potency entry in assay [13], in assay [14], in assay [15], in [16], in [17] and in assay [18] was “inactive” each time. Besides, the Potency result in [19] and in [20] was “inactive” in each case.

For the compound `Oc1ccccc1C=NCc1ccccc1`, the Potency entry in assay [1], in assay [2], in assay [3], in [4], in assay [5] and in assay [6] was “inactive” in each case. The Potency result in assay [7], in assay [8], in assay [9], in assay [10], in assay [11] and in assay [12] was “inactive” throughout. The Potency entry in [13], in assay [14], in assay [15], in [16], in assay [17] and in [18] was “inactive” throughout. The Potency result in assay [19] and in [20] was “inactive” in each case.

For `CCOC(=O)c1c(N)sc2c1CCN(Cc1ccccc1)C2`, the Potency in [1] was 7.94 µM (active); in assay [2], 8.91 µM (active); in [3] it was 11.2 µM (active); in assay [4], 5.01 µM (active); in assay [5], 5.01 µM (active); in [6], 5.36 µM (active). Moreover, the Potency was 7.57 µM (active) in assay [7]; 6.75 µM (active) in [8]; 4.26 µM (active) in assay [9]; 6.75 µM (active) in assay [10]; 8.49 µM (active) in assay [11]; 5.62 µM (active) in assay [12]. Besides, the Potency in assay [13] is 7.94 µM (active); in [14] it was 5.62 µM (active); in assay [15] it was 3.98 µM (active); in [16], 5.01 µM (active); in assay [17], 7.94 µM (active); in [18], 5.01 µM (active). Further, in [19], the Potency was 6.31 µM (active).

For the compound `O=C(c1ccc(F)cc1)C1CCN(CCn2c(=S)[nH]c3ccccc3c2=O)CC1`, the Potency in assay [1] is 6.31 µM (active); in assay [2], 5.01 µM (active); in [3], 10 µM (active); in assay [4], 7.94 µM (active); in assay [5], 11.2 µM (active); in assay [6] it was 6.75 µM (active). For the same compound, the Potency in [7] was 7.57 µM (active); in assay [8], 7.57 µM (active); in assay [9], 6.01 µM (active); in [10] it was 6.01 µM (active); in assay [11], 5.36 µM (active); in [12], 5.01 µM (active). The Potency in assay [13] was 5.01 µM (active); in assay [14] it was 7.94 µM (active); in assay [15] it was 4.47 µM (active); in assay [16] it was 10 µM (active); in [17], 6.31 µM (active); in [18], 8.91 µM (active). Besides, the Potency in assay [19] is 3.16 µM (active).
